# Measurements: the supplement of paper PMC10849652
# Of roughly 8,800 targets only a part is listed; those with a hit were picked by preference. About 0.5% of all pairs of compound and target were hits. Unmarked numbers belong to inactive results.
# What was measured:
# Experiment in all cases: log2 fold change, soluble protein after heating vs DMSO (PISA); higher = thermal stabilisation; K562 lysate, 10 uM; active = over 0.2 and 3.5 SD of the protein, either way, in both replicates (recomputed)
# erlotinib = compound: C#Cc1cccc(Nc2ncnc3cc(OCCOC)c(OCCOC)cc23)c1 [erlotinib]
# Summary of the method: (§1)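 Following dounce homogenisation of K562 pellets in PBS pH 7.4 with 1 mM MgCl2, crude extract at 1 mg/mL protein was incubated for 30 min with 10 μM compound. Aliquots were then heated for 3 min over 48°C-58°C and pooled, NP-40 was added to 0.5% at 4°C, and soluble protein was recovered as the supernatant at 21,000xg for 90 min. Channel-sum-equalised TMTpro 16plex LC-MS/MS quantified this protein. Each value, from duplicates, is a log-two fold change in thermal stability relative to solvent controls.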
# [1] = compound: C/C(=N\NC(=O)C1=CC(=CC=C1)S(=O)(=O)N2CCOCC2)/C3=C(C=CC(=C3)Cl)O
# Summary of the method: as §1
# [2] = compound: C1=CC(=CC=C1C2=NC3=C(N2)C=C(C=C3)C(=O)N)OC4=CC=C(C=C4)Cl
# Summary of the method: as §1
# [3] = compound: C1=CC2=C(C=CC(=C2)/C=C\3/C(=O)NC(=NCC4=CC=CS4)S3)N=C1
# Summary of the method: as §1
# [4] = compound: C1=CC2=NC=CN=C2C=C1/C=C/3\C(=O)NC(=O)S3
# Summary of the method: as §1
# [5] = compound: C1=CC=C(C=C1)C2=NC(=C(N2)C3=CC=NC=C3)C4=CC(=C(C=C4)Cl)O
# Summary of the method: as §1
# [6] = compound: C1=CC=C2C(=C1)C3=NNC4=CC=CC(=C43)C2=O
# Summary of the method: as §1
# [7] = compound: C1CCN(C1)C(=O)NC2=CC=CC(=C2)NC3=NC=C(C(=N3)NCCC4=CN=CN4)Br
# Summary of the method: as §1
# [8] = compound: C1CN(CCC1(CC2=CC=C(C=C2)Cl)N)C3=NC=NC4=C3C=CN4
# Summary of the method: as §1
# IRAK-1-4 Inhibitor I = compound: C1COCCN1CCN2C3=CC=CC=C3N=C2NC(=O)C4=CC(=CC=C4)[N+](=O)[O-] [IRAK-1-4 Inhibitor I]
# Summary of the method: as §1
# Chain of UniProt Q9GZY8 (Q9GZY8 whole entry, looked up): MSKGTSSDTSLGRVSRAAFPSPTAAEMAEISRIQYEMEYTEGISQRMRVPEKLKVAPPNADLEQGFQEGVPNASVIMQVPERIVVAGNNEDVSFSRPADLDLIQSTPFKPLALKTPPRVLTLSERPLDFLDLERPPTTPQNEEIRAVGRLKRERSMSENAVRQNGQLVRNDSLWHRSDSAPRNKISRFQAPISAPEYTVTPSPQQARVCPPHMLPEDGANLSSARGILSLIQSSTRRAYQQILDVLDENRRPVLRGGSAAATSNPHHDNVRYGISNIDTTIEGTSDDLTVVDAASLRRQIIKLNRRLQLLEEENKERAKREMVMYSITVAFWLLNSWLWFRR
# Chain of UniProt P53778 (P53778 whole entry, looked up): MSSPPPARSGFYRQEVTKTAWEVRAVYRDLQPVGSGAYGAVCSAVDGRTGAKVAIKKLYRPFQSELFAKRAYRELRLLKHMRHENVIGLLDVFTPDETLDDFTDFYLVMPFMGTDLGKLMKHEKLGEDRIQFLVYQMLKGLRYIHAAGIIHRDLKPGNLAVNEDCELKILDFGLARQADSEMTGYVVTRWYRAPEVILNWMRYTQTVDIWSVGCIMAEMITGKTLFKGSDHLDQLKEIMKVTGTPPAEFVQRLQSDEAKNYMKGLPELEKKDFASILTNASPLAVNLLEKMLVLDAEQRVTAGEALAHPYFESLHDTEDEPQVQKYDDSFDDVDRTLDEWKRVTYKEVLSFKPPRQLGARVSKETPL
# Chain of UniProt Q7Z3U7 (Q7Z3U7 whole entry, looked up): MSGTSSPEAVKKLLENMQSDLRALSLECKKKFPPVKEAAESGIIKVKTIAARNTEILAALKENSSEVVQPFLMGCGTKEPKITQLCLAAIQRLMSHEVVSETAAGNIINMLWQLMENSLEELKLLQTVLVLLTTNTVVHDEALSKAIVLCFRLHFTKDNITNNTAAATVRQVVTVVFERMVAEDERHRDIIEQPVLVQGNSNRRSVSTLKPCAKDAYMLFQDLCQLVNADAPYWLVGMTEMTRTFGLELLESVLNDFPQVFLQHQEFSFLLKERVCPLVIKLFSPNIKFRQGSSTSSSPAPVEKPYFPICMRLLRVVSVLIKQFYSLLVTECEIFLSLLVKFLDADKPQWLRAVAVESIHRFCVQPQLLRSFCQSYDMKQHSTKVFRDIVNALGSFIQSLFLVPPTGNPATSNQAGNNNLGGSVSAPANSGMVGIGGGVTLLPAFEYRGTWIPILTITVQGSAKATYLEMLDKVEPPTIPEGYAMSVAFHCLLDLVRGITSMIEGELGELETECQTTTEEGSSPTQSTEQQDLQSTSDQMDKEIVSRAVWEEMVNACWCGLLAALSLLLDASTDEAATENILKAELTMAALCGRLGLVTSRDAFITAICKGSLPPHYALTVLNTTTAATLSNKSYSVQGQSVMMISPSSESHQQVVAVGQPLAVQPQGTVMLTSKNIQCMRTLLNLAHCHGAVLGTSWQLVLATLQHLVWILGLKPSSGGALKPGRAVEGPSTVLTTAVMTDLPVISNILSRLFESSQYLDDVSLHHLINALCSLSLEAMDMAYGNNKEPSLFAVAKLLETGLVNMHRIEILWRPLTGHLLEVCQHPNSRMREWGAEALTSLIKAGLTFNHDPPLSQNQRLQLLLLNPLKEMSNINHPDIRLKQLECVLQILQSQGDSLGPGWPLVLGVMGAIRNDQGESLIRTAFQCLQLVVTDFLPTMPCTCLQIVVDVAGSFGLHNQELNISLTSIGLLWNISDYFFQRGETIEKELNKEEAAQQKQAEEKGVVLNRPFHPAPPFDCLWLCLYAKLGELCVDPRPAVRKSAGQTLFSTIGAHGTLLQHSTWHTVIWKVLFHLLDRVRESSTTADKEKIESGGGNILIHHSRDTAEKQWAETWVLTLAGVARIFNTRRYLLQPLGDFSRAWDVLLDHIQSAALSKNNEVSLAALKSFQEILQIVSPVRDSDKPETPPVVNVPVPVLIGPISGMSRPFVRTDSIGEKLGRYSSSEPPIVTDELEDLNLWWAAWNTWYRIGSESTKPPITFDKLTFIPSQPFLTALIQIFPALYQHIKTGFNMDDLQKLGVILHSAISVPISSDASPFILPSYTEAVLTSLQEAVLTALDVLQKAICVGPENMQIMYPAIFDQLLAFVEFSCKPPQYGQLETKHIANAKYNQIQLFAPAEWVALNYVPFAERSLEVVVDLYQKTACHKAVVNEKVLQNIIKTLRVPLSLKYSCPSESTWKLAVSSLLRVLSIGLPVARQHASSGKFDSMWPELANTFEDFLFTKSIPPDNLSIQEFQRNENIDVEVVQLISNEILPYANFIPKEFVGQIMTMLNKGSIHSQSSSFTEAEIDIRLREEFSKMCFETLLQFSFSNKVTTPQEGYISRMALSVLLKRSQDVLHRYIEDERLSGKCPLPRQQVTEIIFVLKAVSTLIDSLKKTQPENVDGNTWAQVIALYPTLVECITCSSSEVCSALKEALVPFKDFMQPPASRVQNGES
# Chain of UniProt O14733 (O14733 whole entry, looked up): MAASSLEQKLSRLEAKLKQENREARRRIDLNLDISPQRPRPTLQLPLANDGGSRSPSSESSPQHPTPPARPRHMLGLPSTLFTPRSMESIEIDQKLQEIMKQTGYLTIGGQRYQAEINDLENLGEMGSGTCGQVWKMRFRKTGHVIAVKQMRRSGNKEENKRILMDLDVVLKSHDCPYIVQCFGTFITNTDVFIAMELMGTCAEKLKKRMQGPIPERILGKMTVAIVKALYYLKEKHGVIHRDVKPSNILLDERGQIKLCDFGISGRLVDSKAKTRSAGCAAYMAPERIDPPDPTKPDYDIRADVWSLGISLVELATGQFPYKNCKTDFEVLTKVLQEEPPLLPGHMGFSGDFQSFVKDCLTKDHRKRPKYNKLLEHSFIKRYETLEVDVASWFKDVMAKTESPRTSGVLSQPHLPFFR
# Chain of UniProt Q1ED39 (Q1ED39 whole entry, looked up): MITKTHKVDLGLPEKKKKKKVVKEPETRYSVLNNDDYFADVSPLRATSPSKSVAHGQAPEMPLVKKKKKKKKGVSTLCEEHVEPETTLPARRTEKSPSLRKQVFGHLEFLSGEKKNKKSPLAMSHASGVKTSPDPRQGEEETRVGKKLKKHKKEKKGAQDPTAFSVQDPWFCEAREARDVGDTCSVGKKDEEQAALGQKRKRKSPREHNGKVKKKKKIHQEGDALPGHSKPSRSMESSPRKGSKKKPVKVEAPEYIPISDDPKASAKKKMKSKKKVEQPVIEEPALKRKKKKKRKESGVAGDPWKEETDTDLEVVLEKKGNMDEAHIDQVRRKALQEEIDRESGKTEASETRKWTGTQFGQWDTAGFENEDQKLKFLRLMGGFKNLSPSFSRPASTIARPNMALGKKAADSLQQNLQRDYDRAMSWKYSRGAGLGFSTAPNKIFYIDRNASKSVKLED
# Chain of UniProt O00522 (O00522 whole entry, looked up): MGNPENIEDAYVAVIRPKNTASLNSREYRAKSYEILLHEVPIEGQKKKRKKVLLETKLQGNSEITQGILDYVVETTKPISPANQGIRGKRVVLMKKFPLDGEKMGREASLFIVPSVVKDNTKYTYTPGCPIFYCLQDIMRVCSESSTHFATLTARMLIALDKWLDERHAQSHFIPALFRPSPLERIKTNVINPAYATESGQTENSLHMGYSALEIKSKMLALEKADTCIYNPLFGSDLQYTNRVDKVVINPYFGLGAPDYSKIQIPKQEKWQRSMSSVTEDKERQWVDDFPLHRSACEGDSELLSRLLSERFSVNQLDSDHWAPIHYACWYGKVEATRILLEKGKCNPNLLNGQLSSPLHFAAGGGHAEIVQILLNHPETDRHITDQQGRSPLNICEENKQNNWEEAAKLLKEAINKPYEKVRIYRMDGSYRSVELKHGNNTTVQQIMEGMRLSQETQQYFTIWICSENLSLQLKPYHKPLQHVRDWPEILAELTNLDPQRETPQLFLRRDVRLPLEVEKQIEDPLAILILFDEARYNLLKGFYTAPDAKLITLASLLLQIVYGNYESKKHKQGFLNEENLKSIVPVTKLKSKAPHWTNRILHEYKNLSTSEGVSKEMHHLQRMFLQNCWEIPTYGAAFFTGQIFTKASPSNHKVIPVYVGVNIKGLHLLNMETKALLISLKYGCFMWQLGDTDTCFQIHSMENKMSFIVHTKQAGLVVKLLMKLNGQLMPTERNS
# Chain of UniProt Q9HAP2 (Q9HAP2 whole entry, looked up): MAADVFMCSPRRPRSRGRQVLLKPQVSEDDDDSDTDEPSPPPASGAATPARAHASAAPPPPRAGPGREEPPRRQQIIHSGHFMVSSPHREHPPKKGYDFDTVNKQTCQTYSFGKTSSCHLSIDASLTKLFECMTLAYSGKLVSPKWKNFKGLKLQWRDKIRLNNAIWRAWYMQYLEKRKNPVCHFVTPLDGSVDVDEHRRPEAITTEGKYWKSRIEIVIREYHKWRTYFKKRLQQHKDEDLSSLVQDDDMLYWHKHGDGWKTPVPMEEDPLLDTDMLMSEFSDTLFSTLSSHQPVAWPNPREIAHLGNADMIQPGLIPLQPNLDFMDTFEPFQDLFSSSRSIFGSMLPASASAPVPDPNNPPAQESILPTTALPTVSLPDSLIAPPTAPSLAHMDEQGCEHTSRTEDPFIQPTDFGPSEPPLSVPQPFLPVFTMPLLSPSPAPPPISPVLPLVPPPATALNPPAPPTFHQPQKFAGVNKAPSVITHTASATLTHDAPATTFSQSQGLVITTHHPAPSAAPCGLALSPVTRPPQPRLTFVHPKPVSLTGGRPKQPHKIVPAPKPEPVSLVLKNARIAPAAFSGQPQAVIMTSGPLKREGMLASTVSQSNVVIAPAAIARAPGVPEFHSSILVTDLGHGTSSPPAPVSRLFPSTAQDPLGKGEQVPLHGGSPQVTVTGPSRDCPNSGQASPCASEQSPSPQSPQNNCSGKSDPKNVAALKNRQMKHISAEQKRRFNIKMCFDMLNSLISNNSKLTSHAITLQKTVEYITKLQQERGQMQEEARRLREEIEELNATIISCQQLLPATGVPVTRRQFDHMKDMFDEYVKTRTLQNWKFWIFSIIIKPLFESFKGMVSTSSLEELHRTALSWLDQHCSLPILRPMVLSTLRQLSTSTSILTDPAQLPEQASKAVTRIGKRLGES
Target,log2 fold change (erlotinib),log2 fold change [1],log2 fold change [2],log2 fold change [3],log2 fold change [4],log2 fold change [5],log2 fold change [6],log2 fold change [7],log2 fold change [8],log2 fold change (IRAK-1-4 Inhibitor I)
LPCAT1 (UniProt Q8NF37),0.056,-0.052,-0.057,0.054,0.062,-0.09,-0.014,-0.007,-0.025,0.04
MAPKAPK2 (UniProt P49137),-0.047,0.041,0,0.192,0.003,0.013,0.026,-0.02,0.018,-0.017
LRRC40 (UniProt Q9H9A6),-0.014,0.009,0.004,-0.002,-0.028,-0.015,-0.014,-0.036,-0.011,-0.017
KRR1 (UniProt Q13601),0.016,-0.232,-0.007,-0.019,0.009,-0.01,0.045,-0.032,0.06,-0.069
LBR (UniProt Q14739),0.03,0.052,-0.066,-0.021,-0.081,-0.028,-0.08,-0.032,0.005,0.028
MED14 (UniProt O60244),-0.012,0.018,0.008,0.027,0.015,0,-0.066,-0.014,-0.042,0.005
MGST1 (UniProt P10620),-0.041,-0.068,0.016,-0.051,0.024,-0.031,-0.036,-0.07,0.089,0.067
MAP2K7 isoform 4 (UniProt O14733),-0.042,-0.034,0.037,0.091,0.241,0.044,0.586 (active),-0.106,0.078,-0.123
MAP4K4 isoform 3 (UniProt O95819),-0.003,-0.025,0.099,0.038,-0.027,-0.093,-0.077,0.008,-0.011,0.059
MAD2L1BP isoform 3 (UniProt Q15013),0.067,-0.081,0.002,0.078,-0.015,0.005,0.063,-0.029,0.263 (active),-0.002
MAPK12 (UniProt P53778),0,-0.026,0.009,0.016,0.041,0.023,0.001,-0.058,0.019,-0.048
LIMS1 isoform 3 (UniProt P48059),-0.004,-0.034,0.014,0.009,-0.008,0.004,0.094,0.003,-0.017,-0.024
KNOP1 (UniProt Q1ED39),-0.018,-0.011,-0.006,-0.176,0.019,0.008,0.109,-0.128,0.118,0.123
MAPKAPK5 (UniProt Q8IW41),-0.058,-0.045,0.016,0.12,0.007,-0.024,0.276 (active),0.035,0.031,-0.049
MRPL46 (UniProt Q9H2W6),-0.027,-0.01,-0.039,-0.124,-0.069,0.023,0.089,-0.009,-0.064,0.035
LRCH3 (UniProt Q96II8),0.043,0.047,0.021,-0.013,0.001,0,-0.053,-0.102,-0.014,0.028
MAP2K1 (UniProt Q02750),0.016,0.04,-0.026,-0.02,-0.012,-0.006,0.188,0.105,0.077,0.011
MFF isoform 2 (UniProt Q9GZY8),0.006,-0.056,0.021,-0.009,-0.014,-0.035,-0.005,0.024,0.037,0.018
MAST4 (UniProt O15021),-0.019,-0.026,-0.031,0.027,-0.044,0.01,0.384 (active),0.149,-0.011,-0.008
MAP11 (UniProt Q8WVR3),0.013,-0.018,-0.009,0.006,0.061,-0.004,0.064,-0.135,0.02,-0.02
KIF21A isoform 5 (UniProt Q7Z4S6),-0.025,0.022,-0.002,0.01,-0.013,-0.016,-0.034,-0.009,0.01,-0.002
KPNA2 (UniProt P52292),0.009,0.03,-0.026,0.005,0.002,-0.003,-0.053,-0.017,0.013,-0.02
MOCS1 isoform 8 (UniProt Q9NZB8),-0.055,-0.002,0.074,0.058,-0.008,0.026,0,-0.056,0.183,0.02
LAMP1 (UniProt P11279),0.024,0.012,0.021,-0.009,0.012,0.006,-0.006,-0.023,0.038,0.091
MLXIP (UniProt Q9HAP2),0.011,0.003,0.027,0.01,-0.017,0.04,-0.011,-0.025,-0.01,0.003
LPIN1 isoform 7 (UniProt Q14693),0.047,-0.046,0.027,0.003,0.003,0.011,-0.006,0.038,0.132,0.034
KIF2A isoform 4 (UniProt O00139),-0.008,0.02,-0.014,-0.007,-0.037,0.001,-0.022,-0.02,-0.041,-0.026
KRIT1 (UniProt O00522),0.071,0.061,0.043,-0.074,0.177,0.038,-0.034,-0.042,0.043,-0.073
LYAR (UniProt Q9NX58),-0.007,-0.004,0,-0.007,-0.011,0.046,0.018,0.007,-0.003,-0.018
MON2 isoform 5 (UniProt Q7Z3U7),0.031,-0.031,-0.018,0.019,0.001,-0.016,-0.021,0.012,0.04,0.009
